The results in this text go back to PubChem BioAssay (NCI).

Among the test systems are NCI-H226 lung; NCI-H322M lung; HOP-62 NSCLC; NCI-H460 lung; HOP-92 NSCLC; NCI-H522 lung; A549/ATCC NSCLC; 786-0 renal; COLO 205 colon.
Common to all, as to assay: NCI-60 one-dose screen, 48 h (100 = growth as untreated, 0 = no growth, -100 = all killed)
Common to all, as to conditions: 10 µM unless noted

The panel holds about 83,000 compounds, 20% with a hit somewhere; the sample as a whole holds those more often.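 Assay: single dose, 48 h. Readout: percent growth (0 = no net growth; negative = cell death). Active: <10.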 Values without a mark were called inactive. Activity calls are given as the source filed them.

Turning to `COc1ccccc1/C=C1\Oc2cc(OCCN3CCC(Cc4ccccc4)CC3)ccc2C1=O`, the growth in the assay with NCI-H226 lung is 96.9%; in the assay with NCI-H322M lung, 85.6%; with HOP-62 NSCLC it was 103%; in the assay on NCI-H460 lung, 93%; in the assay on HOP-92 NSCLC, 57.8%; in the assay with NCI-H522 lung it was 91.7%. For the same molecule, the growth with A549/ATCC NSCLC was 96.2%; with 786-0 renal, 80%; with COLO 205 colon, 38.4%.
Regarding `Cc1cc(Cl)ccc1NS(=O)(=O)c1ccc(-c2cnc(C3CC3)o2)cc1`, the growth is 27.7% in the assay on NCI-H226 lung; 50.7% with NCI-H322M lung; 48.5% in the assay on HOP-62 NSCLC; 12.2% with NCI-H460 lung; 58.3% with HOP-92 NSCLC; 13.5% in the assay on NCI-H522 lung. In addition, the results for the growth in the assay with A549/ATCC NSCLC, with 786-0 renal and in the assay on COLO 205 colon were 28.4%, 28.6% and -11% (active), respectively.
Consider `COc1ccc(-c2nn(C(=O)c3cc(OC)c(OC)c(OC)c3)c3cc(N)ccc23)cc1`, for which the growth in the assay with NCI-H226 lung was 28.9%; in the assay on NCI-H322M lung it was 53.4%; in the assay with HOP-62 NSCLC, 30.1%; with NCI-H460 lung it was 9.14% (active); with HOP-92 NSCLC it was 50.1%; with NCI-H522 lung, -12.6% (active). Further, the growth in the assay on A549/ATCC NSCLC was 18.1%; in the assay with 786-0 renal, 6.94% (active); in the assay with COLO 205 colon it was -60.3% (active).
With `CCn1cnc2c1c(=O)[nH]c(=O)n2CC1CCC(CNS(=O)(=O)c2ccc(OC3CCOCC3)c(F)c2)CC1` (configuration not stated), the growth is 55.7% with NCI-H226 lung; 66.7% with NCI-H322M lung; 36.5% in the assay with HOP-62 NSCLC; 72.6% in the assay with NCI-H460 lung; 31% in the assay with HOP-92 NSCLC; 39.4% with NCI-H522 lung. For the same molecule, the growth was 54.9% in the assay on A549/ATCC NSCLC, 47.4% with 786-0 renal and 45.3% in the assay with COLO 205 colon.
Consider `Cc1nc2ccccc2c(/C=C/c2ccc(Cl)cc2)c1C(=O)/C=C/c1cccs1`, for which the growth in the assay with NCI-H226 lung was 81.2%; in the assay with NCI-H322M lung, 87.4%; with HOP-62 NSCLC, 94.9%; in the assay with NCI-H460 lung, 66.7%; with HOP-92 NSCLC it was 64.1%; in the assay with NCI-H522 lung it was 57.4%. Further, the growth was 88.1% in the assay on A549/ATCC NSCLC, 87.4% with 786-0 renal and 82% in the assay on COLO 205 colon.
Consider `CNc1nc2c(s1)C(c1cccc(F)c1)CC(=O)N2` (configuration not stated), for which the growth is 90.3% in the assay on NCI-H226 lung; 99.1% with NCI-H322M lung; 93.3% with HOP-62 NSCLC; 106% in the assay on NCI-H460 lung; 93.4% in the assay with HOP-92 NSCLC; 87.4% with NCI-H522 lung. For the same molecule, the growth in the assay with A549/ATCC NSCLC is 106%; with 786-0 renal, 97.4%; in the assay on COLO 205 colon, 110%.
With `COc1cc(/C=C/c2c(C(C)=O)c(C)nc3ccccc23)cc(OC)c1OC`, the growth in the assay on NCI-H226 lung is 52.4%; with NCI-H322M lung, 51.3%; with HOP-62 NSCLC, 42.4%; in the assay on NCI-H460 lung it was 15%; in the assay on HOP-92 NSCLC, 47.8%; with NCI-H522 lung it was 24.6%. In addition, the growth is 53.4% in the assay with A549/ATCC NSCLC, 42.4% in the assay on 786-0 renal and 19% in the assay on COLO 205 colon.
As to `CC1(C)C2CC1C1(/C=N\Nc3ccccc3)C(C2)C(C#N)(C#N)C1(C#N)C#N` (configuration not stated), the growth with NCI-H226 lung was 86.8%; with NCI-H322M lung, 80.4%; with HOP-62 NSCLC, 86.1%; in the assay on NCI-H460 lung it was 99%; in the assay on HOP-92 NSCLC, 80.9%; in the assay with NCI-H522 lung, 77.8%. For the same molecule, the growth was 93.4% in the assay with A549/ATCC NSCLC, 100% in the assay with 786-0 renal and 115% in the assay with COLO 205 colon.
For the molecule `CCc1ccc2nc(NC(=O)Cc3csc(NC(=O)c4ccco4)n3)sc2c1`, the growth in the assay with NCI-H226 lung was 72.6%; in the assay on NCI-H322M lung it was 81.5%; in the assay on HOP-62 NSCLC it was 86.3%; in the assay on NCI-H460 lung it was 79%; in the assay with HOP-92 NSCLC it was -17.9% (active); in the assay on NCI-H522 lung it was 60.4%. For the same molecule, the values for the growth in the assay with A549/ATCC NSCLC, in the assay on 786-0 renal and in the assay with COLO 205 colon were 91.3%, 71.6% and 107%, respectively.
Consider `Cc1cc(C)c(-c2c(N)cc(Br)cc2Br)c(N)c1`, for which the growth in the assay with NCI-H226 lung was 76.3%; in the assay with NCI-H322M lung it was 102%; in the assay with HOP-62 NSCLC, 39.4%; with NCI-H460 lung, 83%; with HOP-92 NSCLC it was -6% (active); in the assay on NCI-H522 lung, 62.9%. For the same molecule, the growth in the assay with A549/ATCC NSCLC is 55.5%; in the assay on 786-0 renal, 45.9%; in the assay with COLO 205 colon, 54%.
For `N#CC1=C(N)Oc2c(sc3c(Br)cccc23)C1c1ccc(Br)cc1` (configuration not stated), the growth was 57.1% with NCI-H226 lung; 42.3% in the assay with NCI-H322M lung; 22% with HOP-62 NSCLC; 6.62% (active) with NCI-H460 lung; 34.7% in the assay with HOP-92 NSCLC; -7.13% (active) in the assay with NCI-H522 lung. Besides, the growth is 25.5% with A549/ATCC NSCLC, 17.1% with 786-0 renal and -49.5% (active) in the assay on COLO 205 colon.
For `Cc1ccc(S(=O)(=O)Oc2ccc(NC(=O)c3ccc(Cl)cc3)cc2)cc1`, the growth is 109% in the assay with NCI-H226 lung; 91% in the assay with NCI-H322M lung; 91.1% with HOP-62 NSCLC; 103% in the assay with NCI-H460 lung; 102% in the assay on HOP-92 NSCLC; 83.8% in the assay with NCI-H522 lung. The growth in the assay with A549/ATCC NSCLC was 95%; in the assay on 786-0 renal, 91.1%; with COLO 205 colon, 113%.
With `CC(=O)CC[C@H]1C(=O)N[C@@H](C(C)C)C(=O)N[C@@H](Cc2cc(O)cc(F)c2)C(=O)N2CCC[C@H](N2)C(=O)O[C@H](/C(C)=C/C=C/C(=O)OC(C)(C)C)C/C=C/C=C/[C@H](O)[C@H](C)[C@H]1O`, the growth was 76.8% in the assay on NCI-H226 lung; 69.2% in the assay with NCI-H322M lung; 44.9% with HOP-62 NSCLC; 13.3% in the assay on NCI-H460 lung; 55.2% with HOP-92 NSCLC; 43.8% in the assay with NCI-H522 lung. Besides, the growth is 49.9% in the assay with A549/ATCC NSCLC, 36.2% with 786-0 renal and 51.7% in the assay on COLO 205 colon.
